A selection follows. No count for the full screen is at hand.
B1: il10ra_site1_sap_14_mot_HHH_eva_0266_af2_000000000_0001_3_18_H_._HHH_b1_03321_0001_0000100001_0000001_0_0001 (protein)
chain: SSSSYEELKKLIERITRALREGNREEAQELIERVEELAEERNDWSARFVARVLQEALEANSSSSS
B2: il10ra_site1_normal_mot_HHH_b2_00475_000000107_0001_44_57_H_._HHH_b2_03520_0001_0000600038_0000001_0 (protein)
chain: SSSSDEEEVSHLLFRALELLFRGDKEEAEELVEEAKEIAEESNDPELQRYVEIAEHFVKAHSSSS
B3: il10ra_site1_normal_mot_HHH_b2_08186_000000021_0001_43_56_H_._HHH_b1_00125_0001_0000100002_0000001_0 (protein)
chain: SSSSSSDLEEEIEELLEELKQISDPERFAEVARRVLRLIYELGDEELLQELWEILKRLSSSSSSS
B4: il10ra_site1_normal_mot_HHH_b1_05670_000000169_0001_1_19_H_._HHH_b2_02857_0001_0000400035_0000001_1 (protein)
chain: SSSSDEDYRRAKELIELIVELLREGNPEEAKKVLEELRELAEENNNPVLEWSVRLLEEDINSSSS
B5: il10ra_site1_sap_27_mot_HHH_b1_05870_000000031_0001_1_20_H_._HHH_b2_06019_af2_0001_0000100004_0000001_0_0001 (protein)
chain: SSSSSDIEELLREAEELAEEGDPEEAARLLLEALKLIYERQDKELLQELWEVVRRVAEISSSSSS
B6: il10ra_site1_sap_19_mot_HHH_b2_03220_af2_000000223_0001_23_40_H_._HHH_b1_07213_0001_0000100001_0000001_0_0001 (protein)
chain: SSSSDEEQEELLRLLRKLVELLLRGDKEEAERLARELLELAEELNDEKVVHVVEDLEKTVSSSSS
B7: il10ra_site1_sap_24_mot_HHH_b2_00475_000000107_0001_44_57_H_._HHH_b1_04576_0001_0000500027_0000001_0_0001 (protein)
chain: DLLELAFELQRRQGTPPEDVIRALLYLAHAANDPERVELLEEVLKLLEDGDPERAEELLKEASKR
B8: il10ra_site1_sap_20_mot_HHH_b1_07100_000000193_0001_1_18_H_._HHH_b2_05849_0001_0000400035_0000001_0_0001_af2pred_0001 (protein)
chain: SSSSSERLELTIKFIEFLLEQGDPEAAKRLARAAAQIAKKDGDEELLRRIEELLEEAEELLSSSS
B9: il10ra_site1_normal_mot_1cde5897893f3d1588f92be3b001cdf2_0001_af2_000000130_0001_54_65_H_._HHH_b2_05871_0001_0000300015_0000001_1_af2pred_0001 (protein)
chain: SSSSSDEEVEERVEELLERLHHVDPKEAAQLLHEAARLAAELDNPELLELVFEAAEEVISSSSSS
B10: il10ra_site1_sap_30_mot_HHH_b1_02809_af2_000000277_0001_40_57_H_._HHH_b1_05733_0001_0000200016_0000002_0_0001 (protein)
chain: SSSSSEASRRIYELLRRIVELHHEGNPEEARELIEEAKELAEEAGDRVLLWVIEWLERLVNSSSS
B11: il10ra_site1_sap_21_mot_HHH_b1_04771_000000013_0001_40_56_H_._HHH_b1_05247_0001_0000500023_0000001_0_0001 (protein)
chain: SSSSDQEEELVRAAIRLIEQLIKNGNPEAARMILWAAEKLAKEINNPELLEELEELKELLNSSSS
B12: il10ra_site1_normal_mot_a6c796b944619e241e020fd597ddb6da_0001_af2_000000092_0001_15_31_H_._HHH_b2_01778_af2_0001_0000100002_0000002_0_af2pred_0001 (protein)
chain: SSSSSSSEEEQEVHALIFFARISDNEDAAKISLELAKKIAEEINNEELREEIEELEKELSSSSSS
B13: il10ra_site1_normal_mot_HHH_b2_01705_af2_000000069_0001_44_57_H_._HHH_b1_04218_af2_0001_0000400020_0000001_0 (protein)
chain: SSSSSSDSEELLEEAEELLKEIKDPEERTEVYRKFAEELVELGDREAIERLSELFIRASSSSSSS
B14: il10ra_site1_sap_19_mot_HHH_b1_00992_000000182_0001_23_40_H_._HHH_b1_02574_0001_0000200023_0000001_0_0001 (protein)
chain: SSSSDEEEELVRAALRLAEQAYENGDPEAAKRLLWAAEFLAREIGDEELEELVERVEEKISSSSS
B15: il10ra_site1_sap_24_mot_HHH_b1_02665_000000293_0001_1_18_H_._HHH_b2_00244_0001_0000100001_0000001_0_0001_af2pred_0001 (protein)
chain: SSSSDSRELIRLLRRALELLNDGNPEEAEKLLERAQEIAEEANSLNLRVVIEFVLEQVEQHSSSS
B16: il10ra_site1_normal_mot_HHH_b2_08265_af2_000000206_0001_22_38_H_._HHH_b2_05887_0001_0000200025_0000002_0 (protein)
chain: SSSSSDEEEVEELTREIERLLEEGDLEEAARLIQELLRVAYENKDQEAIQLAWELAQLAKSSSSS
B17: il10ra_site1_normal_mot_HHH_b2_08186_000000021_0001_43_56_H_._HHH_b1_08707_0001_0000400035_0000001_0 (protein)
chain: SSSSSDIEELLEEAERLAEEGNPEEALRLLQEALRLIFENQDEELLQELWEVLRLVARLSSSSSS
B18: il10ra_site1_sap_8_mot_HHH_b1_06348_000000162_0001_1_15_H_._HHH_b1_06922_0001_0000100010_0000001_0_0001_af2pred_0001 (protein)
chain: SSSSSEAEKALRWFLRAVEELLKRGNPEAAKLALRDARFAAKFLNDEEIEERLEELEKLLDSSSS
B19: il10ra_site1_sap_18_mot_HHH_b1_04818_af2_000000063_0001_42_55_H_._HHH_b1_04225_af2_0002_0000100001_0000002_0_0001 (protein)
chain: SSSSDETEEVAELMREAVELDHNGDKEEAERVAREALELAEQLNNDVLRIQAEYLEKLIGSSSSS
B20: il10ra_site1_sap_17_mot_HHH_b2_03328_af2_000000127_0001_1_19_H_._HHH_b1_04993_0001_0000100008_0000001_0_0001 (protein)
chain: SSSSSIRERIIRLLYRALRLAAEGNPEEAERLIEEAHELAEELGDPELERYIRILLHFVRSSSSS
B21: il10ra_site1_sap_16_mot_HHH_b2_04251_af2_000000037_0001_42_56_H_._HHH_b1_07004_0001_0000200017_0000001_0_0001 (protein)
chain: SSSSDVRERAARVAIEVLRIAFQQSDPEALRAVWELFRRIIEEGDPELLEELEQLLEELRSSSSS
B22: il10ra_site1_sap_30_mot_HHH_b2_02053_af2_000000006_0001_3_19_H_._HHH_b2_06177_0001_0000100006_0000002_0_0001_af2pred_dldesign_0_af2pred (protein)
chain: SPEIEAIRALLKENLSLACAALAKLLAESGNQEDIALARELARLLFEDPERAKELAEKLLAELAK
B23: il10ra_site1_normal_mot_8756ee2cf497b5429c717dfc0c0bcfd6_0001_000000186_0001_1_13_H_._HHH_b1_07372_0001_0000100003_0000001_1 (protein)
chain: SSSSSEEAREVYELIRRAAELHRNGNPEEAEEVLKEAEELAREANNDVLLFQIEYLLRHIGSSSS
B24: il10ra_site1_sap_16_mot_HHH_b1_00992_000000182_0001_23_40_H_._HHH_b1_02295_af2_0001_0000300017_0000001_0_0001 (protein)
chain: SEQVREIEELLKRNVEQAIAALAHLLAKSGDPELLRLAKELSRLMFQNPEEARKLVEEILEELKK
B25: il10ra_site1_normal_mot_HHH_b2_03220_af2_000000223_0001_23_40_H_._HHH_b1_05042_0001_0000100015_0000001_0 (protein)
chain: SSSSSRELSEEAWELLREILELIYEGDEERAQELLREVEEIAEEANSFALEYTVRILKEQLSSSS
B26: il10ra_site1_sap_22_mot_690a356816548de866c59e88e666ab0a_0001_1_af2_000000025_0001_1_13_H_._HHH_b1_01796_af2_0001_0000400019_0000001_0_0001_af2pred_0001 (protein)
chain: SSSSDIAEADARQAFKLLEIAHEQNDEELLERALELLEYLARLSNDPEAERLLEEAEKLVGSSSS
B27: il10ra_site1_normal_mot_HHH_b1_01082_af2_000000031_0001_3_19_H_._HHH_b1_06064_0001_0000200007_0000001_0 (protein)
chain: SSSSSYEEVKKLIERIVELLRRGDHEEAEKLIRELEELAEELNNPSLRFVVRLLEEVLERLSSSS
B28: il10ra_site1_sap_17_mot_HHH_b1_03763_000000209_0001_22_38_H_._HHH_b1_06016_0001_0000500017_0000001_0_0001 (protein)
chain: SSSSDDDEELLEAALRIAEQALEAGDPESARLILLAAARIAEELGNEELLEEIRRLLEEIRSSSS
B29: il10ra_site1_normal_mot_HHH_b2_04131_000000071_0001_1_16_H_._HHH_b2_02423_af2_0001_0000200002_0000002_0 (protein)
chain: SSSSSSDEELQRLLHELLRLYLKGDPRVEEVAEELRELAEELNNEVARFIVEAVERRLSSSSSSS
B30: il10ra_site1_sap_21_mot_HHH_b1_05126_000000010_0001_38_52_H_._HHH_b2_05985_af2_0001_0000600013_0000001_1_0001 (protein)
chain: SSSSDLEEEIEKLLEELEELIKEGDRERITELALKIVKLIYEAKNAELLRRLWELVKAFYSSSSS
B31: il10ra_site1_normal_mot_HHH_b1_04771_000000013_0001_40_56_H_._HHH_b1_06413_0001_0000200008_0000001_0 (protein)
chain: SSSSDLDERVSRLSQEVFRLALRGNPEEAEKVVEEAIELAEEANNERALRVLRDLEQVLESSSSS
B32: il10ra_site1_normal_mot_HHH_b1_02997_000000220_0001_39_52_H_._HHH_b1_04476_0001_0000500018_0000001_0_af2pred_dldesign_0_af2pred (protein)
chain: SSSSSSSNEEVVALLRRAMEEPDPEEAKRLAEEALRLAQANNNEILAHTAQLLLEQLESSSSSSS
B33: il10ra_site1_sap_25_mot_HHH_b2_05761_af2_000000185_0001_1_18_H_._HHH_b1_05595_af2_0001_0000200006_0000001_0_0001 (protein)
chain: SSSSDEDERYVELSLRFAEWLLKEGDPEAAKRILEAAREIAERANNEELREELEELLEKIGSSSS
B34: il10ra_site1_normal_mot_3af0db62db2b275566dae2e03bf881fa_0001_000000003_0001_37_50_H_._HHH_b2_06527_0001_0000300018_0000001_0_af2pred_0001 (protein)
chain: SSSSSSDLEQQVRAAIWFAKNIHNPTVRRKALEFALKIAEEINNEELVEEIRELLEQVNSSSSSS
B35: il10ra_site1_normal_mot_3c6ad1a4bc7d4f5cf55cee527202d42a_0001_000000108_0001_32_49_H_._HHH_b2_03602_af2_0001_0000600008_0000001_0_af2pred_dldesign_0_af2pred (protein)
chain: SSSSSDKEYYDALVKYYKEALALGKPEAAEKIALKGAEMRLEGKSLEEFEEKAKEILEEESSSSS
B36: il10ra_site1_sap_23_mot_39ab2cb694c8b9c1dc7e65c0d672c93e_0001_000000036_0001_53_65_H_._HHH_b1_07337_0001_0000100009_0000001_0_0001 (protein)
chain: SSSSDEEYKEVKRLIEEIAEALRNNDEELVRELLEELRELAEEINNPAAEFSLRILEEALNSSSS
B37: il10ra_site1_normal_mot_HHH_b2_00277_af2_000000172_0001_1_17_H_._HHH_eva_0065_0002_0000400034_0000001_0 (protein)
chain: DPEKEKLEEEIREVLERFEKGKIDPEEAKELLSRLAFKAARLGDDEAVELAIRAYAAIHQAEQRS

What follows are binders tested against il10ra, Q13651 (assay: yeast display titration).
Chain of il10ra, Q13651 (Q13651 whole entry): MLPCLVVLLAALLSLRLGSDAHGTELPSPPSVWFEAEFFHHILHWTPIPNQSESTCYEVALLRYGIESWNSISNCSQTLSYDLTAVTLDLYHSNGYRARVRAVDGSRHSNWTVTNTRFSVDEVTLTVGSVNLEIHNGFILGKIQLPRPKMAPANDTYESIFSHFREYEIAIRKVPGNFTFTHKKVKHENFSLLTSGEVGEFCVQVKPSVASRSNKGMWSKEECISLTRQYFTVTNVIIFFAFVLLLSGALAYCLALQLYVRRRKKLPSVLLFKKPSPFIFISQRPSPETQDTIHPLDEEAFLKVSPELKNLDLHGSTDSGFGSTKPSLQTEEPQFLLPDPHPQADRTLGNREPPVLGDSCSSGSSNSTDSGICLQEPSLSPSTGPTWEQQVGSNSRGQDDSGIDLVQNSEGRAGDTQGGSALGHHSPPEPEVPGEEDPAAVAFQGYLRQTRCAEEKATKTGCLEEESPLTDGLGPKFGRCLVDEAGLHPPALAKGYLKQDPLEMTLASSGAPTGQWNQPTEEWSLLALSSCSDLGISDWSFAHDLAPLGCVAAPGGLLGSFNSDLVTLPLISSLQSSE

Apparent Kd, inactive:
B1 no binding seen, B2 no binding seen, B3 no binding seen, B4 no binding seen, B5 no binding seen, B6 no binding seen, B7 no binding seen, B8 no binding seen, B9 no binding seen, B10 no binding seen, B11 no binding seen, B12 no binding seen, B13 no binding seen, B14 no binding seen, B15 no binding seen, B16 no binding seen, B17 no binding seen, B18 no binding seen, B19 no binding seen, B20 no binding seen, B21 no binding seen, B22 no binding seen, B23 no binding seen, B24 no binding seen, B25 no binding seen, B26 no binding seen, B27 no binding seen, B28 no binding seen, B29 no binding seen, B30 no binding seen, B31 no binding seen, B32 no binding seen, B33 no binding seen, B34 no binding seen, B35 no binding seen, B36 no binding seen, B37 no binding seen
